Among the data in PubChem BioAssay (NCATS) are Potency values, retold here.

Records with an inconclusive call do not appear. A call without a number means that no potency is given here. Active and inactive are the calls of the source. Calls follow the shape of the dose curve; as a rule, active = well fitted inhibition curve with a large enough effect; inconclusive = small, poorly fitted or top-dose-only effect; inactive = flat fitted curve, though single readings scatter.

Luciferin 4-monooxygenase (Photinus pyralis), sequence (P08659 whole entry, looked up): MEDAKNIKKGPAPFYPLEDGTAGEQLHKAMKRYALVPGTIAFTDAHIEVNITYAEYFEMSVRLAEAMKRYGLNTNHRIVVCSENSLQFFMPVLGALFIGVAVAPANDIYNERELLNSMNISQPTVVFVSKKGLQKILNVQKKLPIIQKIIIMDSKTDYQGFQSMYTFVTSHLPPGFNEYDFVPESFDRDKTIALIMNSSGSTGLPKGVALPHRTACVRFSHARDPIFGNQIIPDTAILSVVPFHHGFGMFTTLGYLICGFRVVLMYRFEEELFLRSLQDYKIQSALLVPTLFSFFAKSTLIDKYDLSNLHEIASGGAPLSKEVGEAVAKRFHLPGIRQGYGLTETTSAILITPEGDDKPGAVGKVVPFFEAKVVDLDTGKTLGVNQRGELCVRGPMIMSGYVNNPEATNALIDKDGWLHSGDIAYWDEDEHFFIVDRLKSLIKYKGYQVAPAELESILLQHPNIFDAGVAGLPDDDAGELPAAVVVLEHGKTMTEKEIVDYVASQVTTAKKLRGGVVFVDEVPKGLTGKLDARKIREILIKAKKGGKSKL

The assay addresses Luciferin 4-monooxygenase (Photinus pyralis) (UniProt P08659). The assay can be described thus: Biochemical firefly luciferase enzyme assay for NPC (AID 624030).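 Also: purified P. pyralis luciferase at 10 nM with luciferin and ATP substrate; nearly all actives have a fitted effect of over 70% in size.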 As to conditions: purified P. pyralis luciferase, luminescence, 5 min; series mostly up to 58.6 µM. The method in brief:
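Purified P. pyralis luciferase at 10 nM in 50 mM Tris Acetate (final), luminescence read within 5 minutes of enzyme addition to compounds. Activity normalised to PTC124 versus DMSO; concentration-response curves classed by r2, magnitude and activity.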
As for `C=CC[N+]1([C@H]2C[C@H]3[C@@H]4CC[C@H]5C[C@H](OC(C)=O)[C@@H](N6CCCCC6)C[C@]5(C)[C@H]4CC[C@]3(C)[C@H]2OC(=O)CC)CCCCC1`, the Potency result is “inactive”.
On to `Nc1nnnn1-c1ccccc1`, for which the Potency result is “inactive”.
With `COc1cc(C(=O)OC(COCCC(C)C)CN2CCOCC2)cc(OC)c1OC` (stereo not given) the entry was “inactive”; with `O=C1[C@@H]2[C@H]3CC[C@H](C3)[C@@H]2C(=O)N1CCCCN1CCN(c2ncccn2)CC1`, “inactive”; with `OC(CCCN1CCCCC1)(c1ccccc1)c1ccccc1`, “inactive”.
In the case of `CC(=O)Oc1ccc(C2(c3ccc(OC(C)=O)cc3)Oc3ccccc3NC2=O)cc1`, the Potency entry was “inactive”.
With `CC(=O)Nc1c(I)c(NC(C)=O)c(I)c(C(=O)O)c1I` the entry was “inactive”; with `CC(C)=CCC/C(C)=C/CC/C(C)=C/CCC(=O)OC/C=C(\C)CCC=C(C)C`, “inactive”; with `C[C@H]1NCc2cc(-c3ccc4c(=O)c(C(=O)O)cn(C5CC5)c4c3OC(F)F)ccc21`, “inactive”.
With `CCCCNc1ccc(C(=O)OCCN(CC)CC)cc1` the entry was “inactive”; with `CCCCCCCCCCCCCCCCCCNC(=O)OC1CCN(C(=O)OC[C@H](COC(=O)N(Cc2cccc[n+]2CC)C(=O)c2ccccc2OC)OC)CC1`, “inactive”.
The same measure for `COc1cc(NS(=O)(=O)c2ccc(N)cc2)nc(C)n1`: “inactive”; for `C[N+]1(C)CCC(OC(=O)C(O)(c2ccccc2)C2CCCC2)C1` (stereo not given): “inactive”; for `CCNC(=O)NCCCOc1cccc(CN2CCCCC2)c1`: “inactive”.
For `CC(=O)N(CC(O)CO)c1c(I)c(C(=O)NCCO)c(I)c(C(=O)NCC(O)CO)c1I` (stereo not given), the Potency result was “inactive”.
The same measure for `CN=C(N)NC(=O)Nc1c(C)cccc1C`: “inactive”; for `CO/N=C(/C(=O)N[C@@H]1C(=O)N2C(C(=O)[O-])=C(C[n+]3ccn4ncccc43)CS[C@H]12)c1nsc(N)n1`: “inactive”; for `CN1CCC(=C2c3ccccc3CCc3cccnc32)CC1`: “inactive”.
With `Nc1c(NC/C=C\COc2cc(CN3CCCCC3)ccn2)c(=O)c1=O` the entry was “inactive”.
The same measure for `OCc1cccnc1`: “inactive”; for `CCN1CCN(c2cc(-c3ccc(F)cc3)c3c(n2)CCCCCC3)CC1`: “inactive”; for `C[N+]1(CC2COC(c3ccccc3)(c3ccccc3)O2)CCCCC1` (stereo not given): “inactive”.
For the compound `CC(CCc1ccc2c(c1)OCO2)NN` (stereo not given), the Potency entry is “inactive”.
Take `N=C(N)c1ccc(OCCCOc2ccc(C(=N)N)cc2)cc1`: the Potency result was “inactive”.
With `Cn1cc(S(C)=O)c(=O)c2ccc(F)cc21` (stereo not given), the Potency entry is “inactive”.
Take `O=C(O)c1[nH]n(-c2ccc(S(=O)(=O)O)cc2)c(=O)c1N=Nc1ccc(S(=O)(=O)O)cc1`: the Potency result is “inactive”.
The same measure for `COC(=O)C1=C(C)NC(COC(N)=O)=C(C(=O)OC(C)C)C1c1cccc(Cl)c1Cl` (stereo not given): “inactive”; for `OCCc1ccccc1`: “inactive”.
The same measure for `CN(CC1(C)CCCO1)S(=O)(=O)c1ccc(Cl)c(S(N)(=O)=O)c1` (stereo not given): “inactive”; for `CCCCCC[C@@H](CCC)C(=O)O`: “inactive”.
With `Cc1cccc(N(C)C(=S)Oc2ccc3c(c2)CCC3)c1` the entry was “inactive”; with `Cc1cc(O)c2c(O)c3c(O)cccc3cc2c1`, “inactive”; with `CCC(C(=O)NC(=O)NC(C)=O)c1ccccc1` (stereo not given), “inactive”.
As for `C1N2CN3CN1CN(C2)C3`, the Potency result is “inactive”.
For the compound `O=C(O)Cc1ccc(OCCNC[C@H](O)c2ccccc2)cc1`, the Potency entry is “inactive”.
The same measure for `O=C(CCC1CCN(Cc2ccccc2)CC1)c1ccc2c(c1)NCCCC2`: “inactive”; for `CCOC(=O)OCC/C(SC(=O)OCC)=C(\C)N(C=O)Cc1cnc(C)nc1N`: “inactive”; for `CCCN(CCC)C(=O)C(CCC(=O)OCCCN1CCN(CCOC(=O)Cc2c(C)n(C(=O)c3ccc(Cl)cc3)c3ccc(OC)cc23)CC1)NC(=O)c1ccccc1` (stereo not given): “inactive”.
The same measure for `CN1CCC(N(Cc2cccs2)c2ccccc2)CC1`: “inactive”; for `O=C(O)Cc1ccccc1Oc1ccc(Cl)cc1Cl`: “inactive”.
